Test results as given in PubChem BioAssay (Tox21).
“And” between values parts separate entries of the source, which are not always exact repeats. Identical values can stand only once. Results filed as inconclusive are left out. A call without a number means that no potency is given here. The source made the active and inactive calls. Calls come from the whole dose curve; as a rule, active = well fitted inhibition curve with a large enough effect in the repeat runs; inconclusive = weak or mixed curves; inactive = no such curve, though single readings can be large or run the other way.

Test: qHTS assay to identify small molecule antagonists of the thyroid receptor (TR) signaling pathway (AID 743065); note: nearly all actives have a fitted effect of over 55% in size
Details: GH3.TRE-Luc, T3-stimulated luciferase inhibition, 23.5 h; series mostly up to 70.3 µM
Text: U.S. Tox21 Program National Center for Advancing Translational Sciences [NCATS] NIH Chemical Genomics Center [NCGC] U.S. Environmental Protection Agency [EPA] National Institutes of Environmental Health Sciences [NIEHS] National Toxicology Program [NTP] U.S. Food and Drug Administration [FDA] Tox21 Assay Overview: Thyroid receptor (TR), a nuclear hormone receptor, plays an important role in development, proliferation, differentiation, metabolism, brain function, and cardiovascular system. […] To profile the Tox21 10K compound library in TR signaling, a cell-based GH3-TRE-Luc assay (GH3.TRE-Luc cell line, developed by the laboratory of Dr. Albertinka J. Murk, Wageningen University) was used to measure the inhibition of TR. GH3 (rat pituitary tumor) cells stably expressing a TR activity sensor consisting of two TR response elements and a luciferase reporter gene.
Tox21 Assay Protocol Summary: GH3.TRE-Luc cells were dispensed at 1500 cells/4 uL/well into 1536-well white solid bottom plates using a Multidrop Combi dispenser (Thermo Fisher Scientific Inc., Waltham, MA). After the assay plates were incubated at 37 C for 4 hours, 23 nL of library compound or DMSO controls was transferred to the assay plates by a pintool station (Kalypsys, San Diego, CA), followed by addition of 1 ul of T3 (1 nM, final concentration in the wells) to stimulate TR transactivation. The assay plates were incubated at 37 C for 23.5 h, and then 1 uL of CellTiter-Fluor reagent (Promega, Madision, WI) of measuring cytotoxicity was added to each well using a Bioraptr Flying Reagent Dispenser (FRD) workstation (Beckman Coulter, Indianapolis, IN, USA). The plates were incubated at 37 C and 5% CO2 for additional 30 min, and fluorescence intensity was measured by a ViewLux plate reader (PerkinElmer, Shelton, CT). For measuring luciferase reporter gene activity, 4 uL of ONE-Glo Luciferase Assay reagent (Promega) was added to each well using a Bioraptr FRD (Beckman Coulter), followed by 30 min incubation at room temperature. The luminescence intensity of plates was recorded by a ViewLux plate reader (PerkinElmer, Shelton, CT).
Potency is the fitted concentration of half-maximal effect.

| Compound | Potency |
| --- | --- |
| CC1=CC[C@@]23C[C@@H]1C(C)(C)[C@@H]2CC[C@H]3C | inactive |
| Cc1cccc2sc(N)nc12 | inactive |
| CC[C@H]1OC(=O)[C@H](C)[C@@H](O[C@H]2C[C@@](C)(OC)[C@@H](O)[C@H](C)O2)[C@H](C)[C@@H](O[C@@H]2O[C@H](C)C[C@H](N(C)C)[C@H]2O)[C@](C)(O)C[C@@H](C)C(=O)[C@H](C)[C@@H](O)[C@]1(C)O | inactive |
| CCC(CO)(CO)CO | inactive |
| Nc1nc2ccc(OC(F)(F)F)cc2s1 | 21.1 µM (active) |
| O=[N+]([O-])c1ccc2ncccc2c1 | inactive |
| C=CC(=O)O | inactive |
| CC(C)COC(=O)COc1cc(Cl)c(Cl)cc1Cl | inactive |
| Cc1c(C2(c3cc(Br)c(O)c(Br)c3C)OS(=O)(=O)c3ccccc32)cc(Br)c(O)c1Br | 21 µM (active) |
| CCCCC(CC)COS(=O)(=O)O (stereo not given) | inactive |
| C=C(C)C(=O)OCCC(F)(F)C(F)(F)C(F)(F)C(F)(F)C(F)(F)C(F)(F)F | inactive |
| CNS(=O)(=O)c1cc(C(=O)N2CCC(CCN3C4CCC3CC(n3c(C)nc5ccccc53)C4)(c3cccc(F)c3)CC2)c(Cl)cc1F (stereo not given) | 48.6 µM (active) |
| CC[C@H]1OC(=O)[C@H](C)[C@@H](O[C@H]2C[C@@](C)(OC)[C@@H](O)[C@H](C)O2)[C@H](C)[C@@H](O[C@@H]2O[C@H](C)C[C@H](N(C)C)[C@H]2O)[C@](C)(O)C[C@@H](C)CN(C)[C@H](C)[C@@H](O)[C@]1(C)O | 29.8 µM (active) and 36.1 µM (active) |
| CC12CC3CC(C)(C1)CC(N)(C3)C2 | 29.8 µM (active) |
| CC[C@H]1OC(=O)[C@H](C)[C@@H](O[C@H]2C[C@@](C)(OC)[C@@H](O)[C@H](C)O2)[C@H](C)[C@@H](O[C@@H]2O[C@H](C)C[C@H](N(C)C)[C@H]2O)[C@](C)(O)C[C@@H](C)/C(=N\OCOCCOC)[C@H](C)[C@@H](O)[C@]1(C)O | inactive |
| COC(=O)C1=C(C)NC(C)=C(C(=O)OC(C)(C)CN(C)CCC(c2ccccc2)c2ccccc2)C1c1cccc([N+](=O)[O-])c1 (stereo not given) | 6.68 µM (active) |
| O=C(O)CCCc1c[nH]c2ccccc12 | inactive |
| O=C(O)CN1C(=O)c2cccc3cccc(c23)C1=O | inactive |
| COC(OC)OC | inactive |
| [Cl][Nd]([Cl])[Cl] | inactive |

| Compound | Potency |
| --- | --- |
| Nc1cccc2c(N)cccc12 | inactive |
| O=C(c1ccccc1)c1ccc(O)cc1 | inactive |
| CC1CCC(C(C)CS)CC1S (stereo not given) | inactive |
| CN(C)CC/C=C1\c2ccccc2Sc2ccc(Cl)cc21 | 11.9 µM (active) |
| CCCCCCCCCCCCCCN(C)C | inactive |
| CC(=O)OCC1=C(C(=O)O)N2C(=O)[C@@H](NC(=O)CSc3ccncc3)[C@H]2SC1 | inactive |
| N[C@@H](Cc1cc(I)c(O)c(I)c1)C(=O)O | inactive |
| O=NN(CCCl)C(=O)NCCCl | inactive |
| COc1ccc(/C=C/C(=O)c2ccc(OC)cc2OC)cc1 | 26.6 µM (active) |
| OCC(CO)n1cnc(-c2ccc(F)cc2)c1-c1ccnc(Oc2ccccc2)n1 | inactive |
| O=C(Nc1ccc(C(=O)O)c(O)c1)c1ccccc1 | inactive |
| Nc1nc(-c2ccc([N+](=O)[O-])cc2)cs1 | inactive |
| Cc1cccc(C)c1NC(=O)c1cc(S(N)(=O)=O)c(Cl)cc1O | inactive |
| CNc1c2c(nn1C)CCCC2 | inactive |
| CCN(CC)CCOc1ccccc1C(=O)CCc1ccccc1 | 26.6 µM (active) |
| CC(C)(C)CCCCCCOC(=O)c1ccccc1C(=O)OCCCCCCC(C)(C)C | inactive |
| CC(C)c1ccc(C#N)cc1 | inactive |
| ClC1=C(Cl)C1(Cl)Cl | inactive |
| COc1ccc(C2C(=O)c3ccccc3C2=O)cc1 | inactive |
| C1CCCCC1 | inactive |
